Test results reported in the supplement of paper PMC11732987, “Enantioselective OTUD7B fragment discovery through chemoproteomics screening and high-throughput optimisation” (Communications Chemistry, 2025).

Legend:
Test in all cases: log2 ratio of Biotin-Ahx-Ub-VS probe labelling (fragment/DMSO); higher = less target engagement (more negative = stronger competition), active = hit call of the paper (q ≤ 0.05, log2 ratio ≤ -1)
Conditions in all cases: compound concentration: 200 uM; treatment time: 3 h
USP42 = molecular target: T1, USP42 (UniProt Q9H9J4)
T1 sequence (whole entry): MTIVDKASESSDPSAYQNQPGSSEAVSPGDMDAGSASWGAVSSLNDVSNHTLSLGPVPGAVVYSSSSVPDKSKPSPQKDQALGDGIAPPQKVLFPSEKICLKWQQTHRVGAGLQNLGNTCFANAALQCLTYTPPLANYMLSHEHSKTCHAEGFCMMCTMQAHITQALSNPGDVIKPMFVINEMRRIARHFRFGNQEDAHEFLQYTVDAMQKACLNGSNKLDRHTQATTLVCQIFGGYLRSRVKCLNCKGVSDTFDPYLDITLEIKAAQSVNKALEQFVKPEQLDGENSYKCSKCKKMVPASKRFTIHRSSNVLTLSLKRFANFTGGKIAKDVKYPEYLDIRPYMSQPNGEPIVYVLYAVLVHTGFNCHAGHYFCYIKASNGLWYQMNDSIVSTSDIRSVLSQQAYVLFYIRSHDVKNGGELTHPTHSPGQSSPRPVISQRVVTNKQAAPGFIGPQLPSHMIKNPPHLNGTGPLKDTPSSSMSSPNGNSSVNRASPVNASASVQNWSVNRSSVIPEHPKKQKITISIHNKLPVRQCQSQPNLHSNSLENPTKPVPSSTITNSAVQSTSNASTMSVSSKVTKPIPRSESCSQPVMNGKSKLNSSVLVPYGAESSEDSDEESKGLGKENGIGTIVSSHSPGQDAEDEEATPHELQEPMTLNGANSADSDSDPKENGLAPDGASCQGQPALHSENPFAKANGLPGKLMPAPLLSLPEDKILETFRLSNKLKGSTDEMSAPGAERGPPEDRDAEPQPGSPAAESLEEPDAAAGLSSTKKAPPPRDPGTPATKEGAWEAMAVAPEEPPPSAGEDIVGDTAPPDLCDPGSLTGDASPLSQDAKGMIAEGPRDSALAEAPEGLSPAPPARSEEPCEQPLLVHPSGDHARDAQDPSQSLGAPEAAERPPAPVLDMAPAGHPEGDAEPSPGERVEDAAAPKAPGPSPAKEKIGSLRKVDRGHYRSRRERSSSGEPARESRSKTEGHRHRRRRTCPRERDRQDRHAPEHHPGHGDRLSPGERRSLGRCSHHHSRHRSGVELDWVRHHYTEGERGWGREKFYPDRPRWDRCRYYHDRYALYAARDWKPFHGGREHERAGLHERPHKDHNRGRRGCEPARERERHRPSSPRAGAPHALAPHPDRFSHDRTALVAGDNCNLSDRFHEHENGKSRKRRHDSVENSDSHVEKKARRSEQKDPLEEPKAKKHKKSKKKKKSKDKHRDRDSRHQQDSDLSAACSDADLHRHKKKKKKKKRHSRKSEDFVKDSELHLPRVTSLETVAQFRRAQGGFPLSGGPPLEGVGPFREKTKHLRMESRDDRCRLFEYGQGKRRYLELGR
Procedure, shortened: (§1)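 Fragment (200 µM) or vehicle was incubated for 3 h with triplicate HEK293T lysate samples of 495 µg, which were then treated with Biotin-Ahx-Ub-VS at 0.5 µM final for 1 h. Labelled DUBs were enriched on NeutrAvidin, digested with LysC and trypsin, and analysed by diaPASEF LC-MS/MS. Values are average log2 fragment/vehicle ratios from an unpaired t-test on global-median-normalised Spectronaut label-free quantities, using proteins with ≥2 unique peptides.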

USP46 = USP46 (UniProt P62068)
Procedure, shortened: as §1

USP47 = molecular target: T2, USP47 (UniProt Q96K76)
T2 sequence (whole entry): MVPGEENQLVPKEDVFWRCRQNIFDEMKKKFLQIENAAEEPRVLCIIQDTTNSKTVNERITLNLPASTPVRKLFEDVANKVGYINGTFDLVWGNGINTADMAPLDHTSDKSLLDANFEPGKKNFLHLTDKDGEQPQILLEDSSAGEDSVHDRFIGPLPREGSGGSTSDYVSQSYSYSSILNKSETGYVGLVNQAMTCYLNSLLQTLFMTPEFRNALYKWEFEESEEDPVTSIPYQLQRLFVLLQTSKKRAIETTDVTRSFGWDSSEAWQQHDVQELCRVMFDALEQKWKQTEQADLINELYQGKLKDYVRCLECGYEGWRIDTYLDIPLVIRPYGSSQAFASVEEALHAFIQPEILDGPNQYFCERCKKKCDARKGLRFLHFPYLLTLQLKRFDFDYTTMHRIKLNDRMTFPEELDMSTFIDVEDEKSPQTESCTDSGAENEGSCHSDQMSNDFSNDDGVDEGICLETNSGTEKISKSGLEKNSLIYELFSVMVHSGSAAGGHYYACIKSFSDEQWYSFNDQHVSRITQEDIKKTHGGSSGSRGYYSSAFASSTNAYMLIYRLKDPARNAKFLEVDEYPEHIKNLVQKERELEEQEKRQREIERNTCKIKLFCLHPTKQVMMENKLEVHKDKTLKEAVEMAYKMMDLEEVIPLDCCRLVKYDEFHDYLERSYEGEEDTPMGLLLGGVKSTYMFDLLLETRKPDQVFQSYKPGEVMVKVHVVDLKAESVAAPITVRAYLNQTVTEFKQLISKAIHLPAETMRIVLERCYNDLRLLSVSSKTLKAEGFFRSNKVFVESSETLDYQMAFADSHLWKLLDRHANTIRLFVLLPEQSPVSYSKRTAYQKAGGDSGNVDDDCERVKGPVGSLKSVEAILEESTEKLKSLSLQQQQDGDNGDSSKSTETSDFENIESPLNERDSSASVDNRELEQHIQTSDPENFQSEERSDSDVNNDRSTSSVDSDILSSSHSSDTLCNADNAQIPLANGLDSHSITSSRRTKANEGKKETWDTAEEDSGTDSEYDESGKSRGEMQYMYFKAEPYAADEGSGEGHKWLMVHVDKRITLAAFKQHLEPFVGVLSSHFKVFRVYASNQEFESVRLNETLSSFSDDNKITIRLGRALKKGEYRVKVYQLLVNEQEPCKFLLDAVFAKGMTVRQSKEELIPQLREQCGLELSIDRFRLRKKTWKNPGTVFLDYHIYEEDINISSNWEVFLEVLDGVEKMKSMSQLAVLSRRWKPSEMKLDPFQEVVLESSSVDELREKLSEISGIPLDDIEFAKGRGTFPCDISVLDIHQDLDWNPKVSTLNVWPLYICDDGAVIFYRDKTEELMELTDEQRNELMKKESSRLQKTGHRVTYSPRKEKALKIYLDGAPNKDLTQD
Procedure, shortened: as §1

USP48 = molecular target: T3, USP48 (UniProt Q86UV5)
T3 sequence (whole entry): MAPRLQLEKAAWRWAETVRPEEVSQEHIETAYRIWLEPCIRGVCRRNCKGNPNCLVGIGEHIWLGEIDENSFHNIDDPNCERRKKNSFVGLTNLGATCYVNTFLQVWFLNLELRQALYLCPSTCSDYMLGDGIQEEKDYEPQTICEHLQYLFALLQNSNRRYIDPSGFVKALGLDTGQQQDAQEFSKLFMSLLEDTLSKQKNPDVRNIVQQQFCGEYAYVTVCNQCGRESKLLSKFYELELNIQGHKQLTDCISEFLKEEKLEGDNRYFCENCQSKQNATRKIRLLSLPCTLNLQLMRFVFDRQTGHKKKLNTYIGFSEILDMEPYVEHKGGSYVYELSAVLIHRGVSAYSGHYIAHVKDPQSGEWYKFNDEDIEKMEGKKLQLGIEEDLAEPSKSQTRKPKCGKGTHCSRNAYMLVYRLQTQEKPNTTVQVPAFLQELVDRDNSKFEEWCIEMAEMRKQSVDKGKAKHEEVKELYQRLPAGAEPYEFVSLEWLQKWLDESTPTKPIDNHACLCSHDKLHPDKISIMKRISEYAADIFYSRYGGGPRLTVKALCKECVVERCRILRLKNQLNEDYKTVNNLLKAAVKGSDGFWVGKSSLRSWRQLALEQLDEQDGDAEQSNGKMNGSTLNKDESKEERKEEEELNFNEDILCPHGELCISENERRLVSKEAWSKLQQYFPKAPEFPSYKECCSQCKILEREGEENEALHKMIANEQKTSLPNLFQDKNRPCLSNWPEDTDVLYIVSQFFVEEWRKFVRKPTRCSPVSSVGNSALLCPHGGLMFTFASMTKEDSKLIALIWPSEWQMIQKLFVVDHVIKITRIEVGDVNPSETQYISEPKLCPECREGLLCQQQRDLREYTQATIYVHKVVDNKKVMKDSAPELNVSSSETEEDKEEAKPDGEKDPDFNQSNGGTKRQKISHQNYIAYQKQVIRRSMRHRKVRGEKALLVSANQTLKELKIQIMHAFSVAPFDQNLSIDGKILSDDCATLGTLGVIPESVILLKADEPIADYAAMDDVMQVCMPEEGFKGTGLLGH
Procedure, shortened: as §1

USP5 = molecular target: T4, USP5 (UniProt P45974)
T4 sequence (whole entry): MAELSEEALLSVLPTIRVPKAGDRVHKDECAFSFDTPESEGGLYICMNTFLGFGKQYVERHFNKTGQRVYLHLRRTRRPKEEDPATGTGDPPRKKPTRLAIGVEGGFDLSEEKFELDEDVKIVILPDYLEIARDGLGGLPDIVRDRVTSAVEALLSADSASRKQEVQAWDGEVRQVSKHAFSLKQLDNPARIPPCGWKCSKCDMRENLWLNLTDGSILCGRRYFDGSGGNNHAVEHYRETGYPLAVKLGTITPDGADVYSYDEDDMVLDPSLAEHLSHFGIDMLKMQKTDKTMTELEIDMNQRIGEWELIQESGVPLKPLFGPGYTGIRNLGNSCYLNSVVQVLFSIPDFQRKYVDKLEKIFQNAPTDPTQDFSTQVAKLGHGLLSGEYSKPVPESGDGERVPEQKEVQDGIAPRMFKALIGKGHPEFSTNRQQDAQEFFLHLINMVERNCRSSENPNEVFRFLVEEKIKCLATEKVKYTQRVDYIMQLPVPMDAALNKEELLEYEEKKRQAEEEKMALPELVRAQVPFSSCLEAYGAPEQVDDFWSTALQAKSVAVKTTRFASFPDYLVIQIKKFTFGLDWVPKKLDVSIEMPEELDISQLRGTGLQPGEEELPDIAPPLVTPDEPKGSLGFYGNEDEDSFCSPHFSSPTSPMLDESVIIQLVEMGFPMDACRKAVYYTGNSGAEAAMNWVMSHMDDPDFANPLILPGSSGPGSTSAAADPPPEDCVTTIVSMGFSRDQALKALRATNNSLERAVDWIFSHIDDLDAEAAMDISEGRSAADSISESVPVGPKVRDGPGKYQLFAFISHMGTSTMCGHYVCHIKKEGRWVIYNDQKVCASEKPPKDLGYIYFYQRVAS
Procedure, shortened: as §1

USP54 = USP54 (UniProt Q70EL1)
Procedure, shortened: as §1

USP7 = USP7 (UniProt Q93009)
Procedure, shortened: as §1

USP8 = molecular target: T5, USP8 (UniProt P40818)
T5 sequence (whole entry): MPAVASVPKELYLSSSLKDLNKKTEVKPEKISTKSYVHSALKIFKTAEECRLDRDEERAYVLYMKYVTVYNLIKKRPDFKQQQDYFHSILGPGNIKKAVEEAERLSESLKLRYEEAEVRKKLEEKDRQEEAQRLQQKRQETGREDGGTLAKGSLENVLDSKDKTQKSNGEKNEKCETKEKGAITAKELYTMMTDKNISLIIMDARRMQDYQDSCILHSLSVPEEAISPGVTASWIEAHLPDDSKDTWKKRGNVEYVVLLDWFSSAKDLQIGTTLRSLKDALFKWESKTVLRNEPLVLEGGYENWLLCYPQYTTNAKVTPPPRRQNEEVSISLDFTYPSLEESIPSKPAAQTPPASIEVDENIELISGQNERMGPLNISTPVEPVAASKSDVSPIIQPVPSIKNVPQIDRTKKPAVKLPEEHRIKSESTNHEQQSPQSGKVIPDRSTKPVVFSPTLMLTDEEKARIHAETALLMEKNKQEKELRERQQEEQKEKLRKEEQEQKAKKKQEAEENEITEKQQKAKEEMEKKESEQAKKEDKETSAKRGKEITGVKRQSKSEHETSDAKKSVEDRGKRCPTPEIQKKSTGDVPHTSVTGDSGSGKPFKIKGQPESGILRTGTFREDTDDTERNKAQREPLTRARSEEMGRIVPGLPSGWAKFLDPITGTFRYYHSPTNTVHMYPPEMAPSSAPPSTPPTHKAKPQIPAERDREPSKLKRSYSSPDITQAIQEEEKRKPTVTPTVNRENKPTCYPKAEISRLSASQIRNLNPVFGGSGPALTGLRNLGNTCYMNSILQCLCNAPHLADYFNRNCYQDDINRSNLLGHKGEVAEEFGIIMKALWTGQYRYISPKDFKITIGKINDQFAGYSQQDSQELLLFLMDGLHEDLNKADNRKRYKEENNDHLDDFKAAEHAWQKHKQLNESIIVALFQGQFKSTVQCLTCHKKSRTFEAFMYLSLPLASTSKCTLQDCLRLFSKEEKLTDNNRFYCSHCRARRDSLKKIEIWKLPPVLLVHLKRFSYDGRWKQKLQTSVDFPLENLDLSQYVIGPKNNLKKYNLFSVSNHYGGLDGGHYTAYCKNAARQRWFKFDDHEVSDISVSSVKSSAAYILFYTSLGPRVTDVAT
Procedure, shortened: as §1

USP9X = USP9X (UniProt Q93008)
Procedure, shortened: as §1

UniProt O00487 = molecular target: UniProt O00487
Procedure, shortened: as §1

Measured: log2 ratio of Biotin-Ahx-Ub-VS probe labelling

Sequence of USP9X (Q93008 whole entry): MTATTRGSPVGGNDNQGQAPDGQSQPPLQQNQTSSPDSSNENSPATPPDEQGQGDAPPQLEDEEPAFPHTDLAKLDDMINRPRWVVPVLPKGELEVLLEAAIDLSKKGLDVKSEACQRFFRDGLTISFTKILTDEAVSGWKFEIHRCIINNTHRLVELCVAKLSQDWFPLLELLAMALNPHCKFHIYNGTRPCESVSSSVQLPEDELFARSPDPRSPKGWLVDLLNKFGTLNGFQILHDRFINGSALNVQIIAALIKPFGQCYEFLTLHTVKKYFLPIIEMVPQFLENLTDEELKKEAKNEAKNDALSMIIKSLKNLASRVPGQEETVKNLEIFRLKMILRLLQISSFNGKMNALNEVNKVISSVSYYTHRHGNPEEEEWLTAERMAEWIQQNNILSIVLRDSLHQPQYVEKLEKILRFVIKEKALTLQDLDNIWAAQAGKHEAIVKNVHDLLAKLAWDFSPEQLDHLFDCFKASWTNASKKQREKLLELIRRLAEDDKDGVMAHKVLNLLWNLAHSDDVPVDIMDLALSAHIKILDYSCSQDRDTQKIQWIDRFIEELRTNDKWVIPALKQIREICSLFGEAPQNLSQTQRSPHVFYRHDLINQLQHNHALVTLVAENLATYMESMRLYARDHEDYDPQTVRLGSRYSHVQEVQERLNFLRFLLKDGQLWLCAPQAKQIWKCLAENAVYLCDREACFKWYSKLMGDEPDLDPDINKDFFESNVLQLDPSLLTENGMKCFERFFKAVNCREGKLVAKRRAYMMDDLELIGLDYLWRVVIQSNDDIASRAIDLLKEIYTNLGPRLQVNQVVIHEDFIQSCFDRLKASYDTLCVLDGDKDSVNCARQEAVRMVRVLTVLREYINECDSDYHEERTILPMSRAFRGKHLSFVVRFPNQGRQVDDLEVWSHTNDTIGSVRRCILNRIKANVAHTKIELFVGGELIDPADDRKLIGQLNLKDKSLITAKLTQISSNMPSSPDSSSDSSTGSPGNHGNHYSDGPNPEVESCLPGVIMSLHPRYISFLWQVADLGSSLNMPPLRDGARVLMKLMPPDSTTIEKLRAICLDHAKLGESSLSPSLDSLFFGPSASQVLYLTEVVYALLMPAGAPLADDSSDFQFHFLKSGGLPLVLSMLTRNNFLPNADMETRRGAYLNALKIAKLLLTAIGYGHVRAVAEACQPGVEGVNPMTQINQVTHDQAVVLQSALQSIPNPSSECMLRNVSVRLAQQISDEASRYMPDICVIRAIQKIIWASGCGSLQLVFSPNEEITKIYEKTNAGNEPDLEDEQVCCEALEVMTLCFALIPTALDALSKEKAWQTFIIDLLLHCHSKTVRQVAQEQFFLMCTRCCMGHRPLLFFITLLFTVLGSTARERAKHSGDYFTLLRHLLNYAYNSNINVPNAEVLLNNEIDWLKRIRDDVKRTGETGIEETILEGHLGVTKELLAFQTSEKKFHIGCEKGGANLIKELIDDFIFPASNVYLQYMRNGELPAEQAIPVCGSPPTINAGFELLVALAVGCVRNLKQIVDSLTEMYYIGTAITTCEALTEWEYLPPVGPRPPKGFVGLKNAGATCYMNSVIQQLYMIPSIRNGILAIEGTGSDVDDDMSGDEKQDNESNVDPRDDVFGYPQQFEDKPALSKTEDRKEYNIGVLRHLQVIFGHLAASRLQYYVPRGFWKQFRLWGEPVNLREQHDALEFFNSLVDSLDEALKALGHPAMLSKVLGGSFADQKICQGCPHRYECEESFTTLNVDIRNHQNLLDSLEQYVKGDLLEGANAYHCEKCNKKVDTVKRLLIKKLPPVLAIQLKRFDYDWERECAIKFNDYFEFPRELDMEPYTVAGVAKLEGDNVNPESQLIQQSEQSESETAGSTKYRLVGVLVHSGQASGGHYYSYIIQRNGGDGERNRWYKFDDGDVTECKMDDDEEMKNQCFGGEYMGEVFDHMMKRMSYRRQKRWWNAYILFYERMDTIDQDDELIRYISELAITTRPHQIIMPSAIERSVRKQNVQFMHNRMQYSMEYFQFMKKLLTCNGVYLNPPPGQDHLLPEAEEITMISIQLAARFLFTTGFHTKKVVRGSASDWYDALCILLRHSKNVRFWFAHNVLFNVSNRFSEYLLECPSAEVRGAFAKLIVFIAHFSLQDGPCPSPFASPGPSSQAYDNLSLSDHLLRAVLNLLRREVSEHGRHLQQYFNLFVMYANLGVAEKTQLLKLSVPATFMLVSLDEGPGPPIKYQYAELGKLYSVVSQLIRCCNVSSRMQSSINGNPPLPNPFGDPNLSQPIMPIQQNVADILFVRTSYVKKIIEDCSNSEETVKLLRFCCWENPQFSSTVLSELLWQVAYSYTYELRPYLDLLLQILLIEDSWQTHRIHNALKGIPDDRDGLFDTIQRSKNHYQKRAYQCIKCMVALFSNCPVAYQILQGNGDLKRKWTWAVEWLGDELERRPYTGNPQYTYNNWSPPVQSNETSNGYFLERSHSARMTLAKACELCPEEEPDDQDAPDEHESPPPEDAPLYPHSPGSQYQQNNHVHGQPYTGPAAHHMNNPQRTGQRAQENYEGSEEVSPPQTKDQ
Sequence of USP46 (P62068 whole entry): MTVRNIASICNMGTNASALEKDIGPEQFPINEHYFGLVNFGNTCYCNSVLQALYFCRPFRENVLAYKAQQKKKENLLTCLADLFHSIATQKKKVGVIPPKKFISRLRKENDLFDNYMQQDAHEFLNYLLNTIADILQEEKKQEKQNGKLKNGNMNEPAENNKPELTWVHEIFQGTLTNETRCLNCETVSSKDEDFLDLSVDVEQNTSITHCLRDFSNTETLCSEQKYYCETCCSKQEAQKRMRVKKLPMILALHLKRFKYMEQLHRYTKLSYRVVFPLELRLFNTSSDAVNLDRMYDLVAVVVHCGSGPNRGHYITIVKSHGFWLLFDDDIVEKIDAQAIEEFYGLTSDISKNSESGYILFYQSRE
Sequence of UniProt O00487 (O00487 whole entry): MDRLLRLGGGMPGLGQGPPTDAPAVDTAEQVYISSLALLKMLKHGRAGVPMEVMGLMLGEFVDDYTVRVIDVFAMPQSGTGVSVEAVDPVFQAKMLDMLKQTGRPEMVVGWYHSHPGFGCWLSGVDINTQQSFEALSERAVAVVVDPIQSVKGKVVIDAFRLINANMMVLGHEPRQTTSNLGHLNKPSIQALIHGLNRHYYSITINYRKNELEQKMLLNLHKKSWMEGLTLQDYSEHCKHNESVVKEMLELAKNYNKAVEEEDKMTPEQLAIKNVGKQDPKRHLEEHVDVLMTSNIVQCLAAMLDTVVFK
Sequence of USP54 (Q70EL1 whole entry): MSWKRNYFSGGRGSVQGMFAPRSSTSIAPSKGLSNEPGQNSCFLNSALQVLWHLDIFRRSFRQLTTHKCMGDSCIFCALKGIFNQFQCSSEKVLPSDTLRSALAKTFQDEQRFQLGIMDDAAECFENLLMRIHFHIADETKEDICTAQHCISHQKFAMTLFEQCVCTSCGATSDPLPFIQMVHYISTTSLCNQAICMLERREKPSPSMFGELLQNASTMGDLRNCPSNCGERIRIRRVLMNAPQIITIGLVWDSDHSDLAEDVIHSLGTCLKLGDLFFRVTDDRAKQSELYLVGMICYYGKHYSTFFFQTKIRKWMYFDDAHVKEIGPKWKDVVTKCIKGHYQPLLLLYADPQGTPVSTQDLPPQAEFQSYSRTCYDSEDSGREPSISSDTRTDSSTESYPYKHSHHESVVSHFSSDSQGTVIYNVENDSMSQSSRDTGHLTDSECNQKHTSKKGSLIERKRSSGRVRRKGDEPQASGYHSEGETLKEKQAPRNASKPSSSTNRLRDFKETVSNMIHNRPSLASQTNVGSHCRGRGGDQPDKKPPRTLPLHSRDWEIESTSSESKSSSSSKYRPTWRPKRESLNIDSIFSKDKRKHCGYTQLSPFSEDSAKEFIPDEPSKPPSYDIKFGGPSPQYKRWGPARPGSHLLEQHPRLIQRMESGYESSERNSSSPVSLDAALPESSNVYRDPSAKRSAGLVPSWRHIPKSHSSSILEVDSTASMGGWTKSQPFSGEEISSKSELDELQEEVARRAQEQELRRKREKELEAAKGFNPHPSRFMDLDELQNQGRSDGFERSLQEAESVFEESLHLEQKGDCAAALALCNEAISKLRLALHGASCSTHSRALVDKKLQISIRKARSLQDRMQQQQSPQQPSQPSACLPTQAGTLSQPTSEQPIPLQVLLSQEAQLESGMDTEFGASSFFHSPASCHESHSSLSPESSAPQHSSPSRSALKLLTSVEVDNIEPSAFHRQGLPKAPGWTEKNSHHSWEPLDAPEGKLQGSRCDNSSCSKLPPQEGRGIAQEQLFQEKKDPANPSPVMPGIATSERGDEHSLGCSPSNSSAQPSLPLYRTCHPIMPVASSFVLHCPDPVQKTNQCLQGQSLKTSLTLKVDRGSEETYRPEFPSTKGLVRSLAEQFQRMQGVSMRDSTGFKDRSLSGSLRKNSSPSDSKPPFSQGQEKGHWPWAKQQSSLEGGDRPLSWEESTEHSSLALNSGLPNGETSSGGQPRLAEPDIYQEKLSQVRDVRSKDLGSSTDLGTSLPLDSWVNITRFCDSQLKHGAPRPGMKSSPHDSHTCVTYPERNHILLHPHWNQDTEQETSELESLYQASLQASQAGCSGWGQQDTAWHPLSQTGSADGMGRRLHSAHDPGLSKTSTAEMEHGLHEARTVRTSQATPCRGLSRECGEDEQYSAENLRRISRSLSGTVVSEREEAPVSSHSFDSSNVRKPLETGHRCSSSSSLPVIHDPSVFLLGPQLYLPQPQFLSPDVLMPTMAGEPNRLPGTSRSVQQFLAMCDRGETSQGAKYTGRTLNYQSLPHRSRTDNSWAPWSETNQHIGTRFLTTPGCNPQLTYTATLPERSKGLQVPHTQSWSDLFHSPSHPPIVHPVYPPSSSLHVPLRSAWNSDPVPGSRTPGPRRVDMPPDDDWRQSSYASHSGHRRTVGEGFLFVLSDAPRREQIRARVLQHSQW

Cc1ccc(CN(CCO)C(=O)CCl)cc1
inactive: USP42 -0.148 | USP46 -0.105 | USP47 -0.828 | USP48 -0.292 | USP5 -0.134 | USP54 0.222 | USP7 -0.788 | USP8 -0.664 | USP9X -0.526 | UniProt O00487 -0.0465
